# Test results taken from publication PMC11062922 (Nature Chemical Biology, 2023).
# Like-named read-outs stand apart in the source and are kept apart here.
# Assays:
# Parameters in all cases: species or system human, MV4-11 + K-562 + COLO205 + SK-N-BE2 + OVCAR-8
# ACVR1B = conditions: read-out: apparent Kd, n = 1
# ADCK3 = conditions: read-out: apparent Kd, n = 1
# ACVR1 = conditions: read-out: apparent Kd; compound concentrations: 100 nM and 1000 nM (sheet 'Samples'), CATDS: 0.106513578189519; n = 1
# ACVR2B = conditions: read-out: apparent Kd; compound concentrations: 100 nM and 1000 nM (sheet 'Samples'), CATDS: 0.67382048852526699; n = 1
# RET = conditions: read-out: apparent Kd; compound concentrations: 100 nM and 1000 nM (sheet 'Samples'), CATDS: 0.12802615197662401; n = 1
# RIPK2 = conditions: read-out: apparent Kd, compound concentrations: 100 nM and 1000 nM (sheet 'Samples'), n = 1
# RIPK3 = conditions: read-out: apparent Kd; compound concentrations: 100 nM and 1000 nM (sheet 'Samples'), CATDS: 9.0295884260328696E-2; n = 1
# TGFBR1 = conditions: read-out: apparent Kd, compound concentrations: 100 nM and 1000 nM (sheet 'Samples'), n = 1
# CLK1 = conditions: read-out: apparent Kd; compound concentrations:100 nM and 1000 nM (sheet 'Samples'); n = 1
# CLK4 = conditions: read-out: apparent Kd; compound concentrations:100 nM and 1000 nM (sheet 'Samples'); n = 1
# CSNK1E = conditions: read-out: apparent Kd, n = 1
# DYRK1A = conditions: read-out: apparent Kd; compound concentrations:100 nM and 1000 nM (sheet 'Samples'); n = 1
# ILK = conditions: read-out: apparent Kd, n = 1
# MAP2K1 = conditions: read-out: apparent Kd; compound concentrations:100 nM and 1000 nM (sheet 'Samples'); n = 1
# MAP2K2 = conditions: read-out: apparent Kd; compound concentrations:100 nM and 1000 nM (sheet 'Samples'); n = 1
# MAPK14 = conditions: read-out: apparent Kd, n = 1
# MAPKAPK2 = conditions: read-out: apparent Kd, n = 1
# NNT = conditions: read-out: apparent Kd; compound concentrations:100 nM and 1000 nM (sheet 'Samples'); n = 1
# PIP4K2C = conditions: read-out: apparent Kd; compound concentrations:100 nM and 1000 nM (sheet 'Samples'); n = 1
# STK26 = conditions: read-out: apparent Kd; compound concentrations:100 nM and 1000 nM (sheet 'Samples'); n = 1
# AKT3 = conditions: read-out: apparent Kd; compound concentrations: 100 nM and 1000 nM (sheet 'Samples'), CATDS: 5.7187277937225903E-2; n = 1
# CIT = conditions: read-out: apparent Kd; compound concentrations: 100 nM and 1000 nM (sheet 'Samples'), CATDS: 5.03714140810754E-2; n = 1
# CSNK1A1 = conditions: read-out: apparent Kd; compound concentrations: 100 nM and 1000 nM (sheet 'Samples'), CATDS: 7.2342208976373404E-2; n = 1
# CSNK1D = conditions: read-out: apparent Kd, compound concentrations: 100 nM and 1000 nM (sheet 'Samples'), n = 1
# MAPK10 = conditions: read-out: apparent Kd; compound concentrations: 100 nM and 1000 nM (sheet 'Samples'), CATDS: 8.4251059270540496E-2; n = 1
# MAPK9 = conditions: read-out: apparent Kd; compound concentrations: 100 nM and 1000 nM (sheet 'Samples'), CATDS: 7.1166451805227196E-2; n = 1
# MYLK3 = conditions: read-out: apparent Kd; compound concentrations: 100 nM and 1000 nM (sheet 'Samples'), CATDS: 7.2718608613227403E-2; n = 1
# AGPS = conditions: read-out: apparent Kd; compound concentrations: 100 nM and 1000 nM (sheet 'Samples'), CATDS: 9.4477869255485902E-2; n = 1
# MDN1 = conditions: read-out: apparent Kd; compound concentrations: 100 nM and 1000 nM (sheet 'Samples'), CATDS: 9.4286494514119495E-2; n = 1
# TESK2 = conditions: read-out: apparent Kd; compound concentrations: 100 nM and 1000 nM (sheet 'Samples'), CATDS: 9.9817052034954598E-2; n = 1
# DDR1 = conditions: read-out: apparent Kd; compound concentrations: 100 nM and 1000 nM (sheet 'Samples'), CATDS: 0.15549636172905901; n = 1
# JAK2 = conditions: read-out: apparent Kd; compound concentrations: 100 nM and 1000 nM (sheet 'Samples'), CATDS: 0.70328815445029103; n = 1
# NLK = conditions: read-out: apparent Kd; compound concentrations: 100 nM and 1000 nM (sheet 'Samples'), CATDS: 0.152320021786015; n = 1
# [1] = compound concentrations:100 nM and 1000 nM (sheet 'Samples')
structure (smiles),measurement,setting,value
COc1ccc2cc(-c3c(-c4ccncc4)nc(-c4ccc(S(C)(=O)=O)cc4C)n3C)ccc2c1 [SB-633825],potency estimated from few doses,ACVR1B; [1],0.686 µM
same,potency estimated from few doses,ADCK3; [1],0.803 µM
Cl.c1ccc(-c2ccc3c(Nc4ccc5[nH]ncc5c4)ccnc3c2)nc1 [GW440137A],potency estimated from few doses,"ACVR1B; compound concentrations: 100 nM and 1000 nM (sheet 'Samples'), CATDS: 0.112387102296717",0.766 µM
same,potency estimated from few doses,ACVR1,0.904 µM
same,potency estimated from few doses,ACVR2B,0.0119 µM
same,potency estimated from few doses,"ADCK3; compound concentrations: 100 nM and 1000 nM (sheet 'Samples'), CATDS: 9.7735008507333701E-2",1.2 µM
same,potency estimated from few doses,RET,0.525 µM
same,potency estimated from few doses,RIPK2; CATDS: 0.29852587031983902,0.0589 µM
same,potency estimated from few doses,RIPK3,1.6 µM
same,potency estimated from few doses,TGFBR1; CATDS: 8.5016049032497404E-2,2.06 µM
Nc1nc(-c2ccc(F)cc2)c(-c2ccc3ncccc3n2)s1 [GW785804X],potency estimated from few doses,ACVR1B; [1],0.0579 µM
same,potency estimated from few doses,CLK1,0.997 µM
same,potency estimated from few doses,CLK4,1.1 µM
same,potency estimated from few doses,CSNK1E; [1],2.4 µM
same,potency estimated from few doses,DYRK1A,1.97 µM
same,potency estimated from few doses,ILK; [1],2.08 µM
same,potency estimated from few doses,MAP2K1,1.91 µM
same,potency estimated from few doses,MAP2K2,2.06 µM
same,potency estimated from few doses,MAPK14; [1],0.567 µM
same,potency estimated from few doses,MAPKAPK2; [1],1.41 µM
same,potency estimated from few doses,NNT,0.164 µM
same,potency estimated from few doses,PIP4K2C,2.21 µM
same,potency estimated from few doses,STK26,2.33 µM
Nc1nccc(-c2c(-c3ccc(F)cc3)ncn2CCCN2CCOCC2)n1 [SB-216385],potency estimated from few doses,"ACVR1B; compound concentrations: 100 nM and 1000 nM (sheet 'Samples'), CATDS: 6.1592389938983201E-2",1.12 µM
same,potency estimated from few doses,AKT3,1.44 µM
same,potency estimated from few doses,CIT,2.4 µM
same,potency estimated from few doses,CSNK1A1,0.712 µM
same,potency estimated from few doses,CSNK1D; CATDS: 0.22591064083460399,0.0866 µM
same,potency estimated from few doses,"CSNK1E; compound concentrations: 100 nM and 1000 nM (sheet 'Samples'), CATDS: 0.181188642263544",0.12 µM
same,potency estimated from few doses,MAPK10,0.493 µM
same,potency estimated from few doses,"MAPK14; compound concentrations: 100 nM and 1000 nM (sheet 'Samples'), CATDS: 0.16940162518750301",0.134 µM
same,potency estimated from few doses,MAPK9,0.743 µM
same,potency estimated from few doses,"MAPKAPK2; compound concentrations: 100 nM and 1000 nM (sheet 'Samples'), CATDS: 7.7439810634818695E-2",0.601 µM
same,potency estimated from few doses,MYLK3,0.703 µM
same,potency estimated from few doses,RIPK2; CATDS: 6.8187313119451795E-2,0.834 µM
same,potency estimated from few doses,TGFBR1; CATDS: 5.4047908089072998E-2,1.77 µM
CN1CCN(CCCNc2nccc(-c3c(-c4ccc(F)cc4)nn4cc(C(F)(F)F)ccc34)n2)CC1 [GW621581X],potency estimated from few doses,"ACVR1B; compound concentrations: 100 nM and 1000 nM (sheet 'Samples'), CATDS: 0.17734677143715399",0.667 µM
same,potency estimated from few doses,AGPS,2.19 µM
same,potency estimated from few doses,CSNK1D; CATDS: 0.11827296398223,1.33 µM
same,potency estimated from few doses,"CSNK1E; compound concentrations: 100 nM and 1000 nM (sheet 'Samples'), CATDS: 9.3377022470402096E-2",2.25 µM
same,potency estimated from few doses,"ILK; compound concentrations: 100 nM and 1000 nM (sheet 'Samples'), CATDS: 9.8525851125826097E-2",1.97 µM
same,potency estimated from few doses,"MAPK14; compound concentrations: 100 nM and 1000 nM (sheet 'Samples'), CATDS: 0.13638952707170801",1.02 µM
same,potency estimated from few doses,"MAPKAPK2; compound concentrations: 100 nM and 1000 nM (sheet 'Samples'), CATDS: 0.13321456142161001",1.07 µM
same,potency estimated from few doses,MDN1,2.2 µM
same,potency estimated from few doses,TESK2,1.91 µM
COc1ccc(-c2nn3ncccc3c2-c2ccnc(Nc3ccc(F)c(F)c3)n2)cc1 [GW827396X],potency estimated from few doses,"ACVR1B; compound concentrations: 100 nM and 1000 nM (sheet 'Samples'), CATDS: 0.188759897575135",1.02 µM
same,potency estimated from few doses,DDR1,1.77 µM
same,potency estimated from few doses,JAK2,0.073 µM
same,potency estimated from few doses,"MAPK14; compound concentrations: 100 nM and 1000 nM (sheet 'Samples'), CATDS: 0.189242383322658",1.01 µM
same,potency estimated from few doses,NLK,1.9 µM
